Results on 7 molecules are retold here after PubChem BioAssay (NCATS).

In assay [1] the target is Lysosomal acid glucosylceramidase (Homo sapiens) (UniProt P04062). Kind of assay: Glucocerebrosidase-p2 (AID 348; in the data active means potency below about 10 µM; further: potency means the concentration at half of the fitted maximal effect). To be noted: purified GBA, blue fluorogenic substrate, 40 min. In short, it runs like this:
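Normal human glucocerebrosidase (0.2 nM) with blue fluorogenic substrate (80 uM final) in citrate/phosphate pH 5.9 with 10mM sodium taurocholate, 0.01% tween-20; 40 min RT, NaOH/glycine stop; fluorescence Ex 365/Em 440; AC50 from a titration from 0.6 nM upwards.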

Assay [2] deals with Cytochrome P450 1A2 (Homo sapiens) (UniProt P05177). As to the kind of experiment: p450-cyp1a2 (AID 410; calls by dose curve; further: potency means the concentration at half of the fitted maximal effect;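 on activity change, negative = inhibition: -100% = full effect of reference inhibitor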). Conditions: recombinant CYP1A2, luciferin-ME demethylation, luminescence; series mostly up to 11.4 µM. In short, it runs like this:
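Read-out is luminescence from luciferin produced by CYP1A2 demethylation of Luciferin-ME (100uM, at Km). Detection reagent stopped the 60 min NADPH-dependent reaction; signals were normalized to 57 uM furafylline.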

The target of assay [3] is Glucocorticoid receptor (Homo sapiens) (UniProt P04150). Kind of assay: GR-GFP Redistribution (AID 450;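 active means compounds whose dose series gives a full or clear partial fitted curve of increased nuclear translocation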; further: potency means the concentration at half of the fitted maximal effect). To be noted: U2OS GR-GFP nuclear translocation, laser cytometry, 2 h.
Assay [4] shares this target. As to the kind of experiment: GR-EFC Redistribution (AID 451; calls by dose curve; further: potency means the concentration at half of the fitted maximal effect). Conditions: CHO-K1 GR-EFC translocation, beta-gal luminescence, 2 h. In short, it runs like this: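 CHO-K1 cells stably expressing nuclear-localized β-gal enzyme acceptor and GR fused C-terminally to the enzyme donor fragment; ligand-driven nuclear translocation restores β-gal by complementation. Compounds titrated up to 46 uM final, 2 h at 37 °C; luminescence read.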

Assay [5] has as its target 3',5'-cyclic-AMP phosphodiesterase 4B (Homo sapiens) (UniProt Q07343). As to the kind of experiment: qHTS Assay for Inhibitors of PDE-IV (AID 607; active means well fitted activation curve with a large enough effect in the main read-out, with a control signal flat, not every such curve was filed as active; further: % of control where 0% means no effect). To be noted: HEK293 ACTOne CNG channel cells, membrane potential fluorescence; series mostly up to 22.9 µM. In short, it runs like this:
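The readout is membrane depolarisation from a cAMP-sensing CNG channel, detected with a potential dye at ex 535/em 590. Cells were HEK293-derived (endogenous PDE-IV) at 1000 cells/well, titrated up to 22.9 uM final.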
(In general: Quantitative high-throughput screening tests each substance at several concentrations.)

Assay [6] deals with Cytochrome P450 3A4 (Homo sapiens) (UniProt P08684). As to the kind of experiment: qHTS Assay for Inhibitors and Substrates of Cytochrome P450 3A4 (AID 884; active means well fitted curve in the direction sought with a large enough effect; an effect the other way counts as inactive or inconclusive; further: potency means the concentration at half of the fitted maximal effect; nearly all actives have a fitted effect of over 50% in size). Conditions: recombinant CYP3A4, Luciferin-PPXE luminescence; series mostly up to 57.1 µM. In short, it runs like this: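 Luminescent readout of luciferin produced by CYP3A4 (20 nM) dealkylation of Luciferin-PPXE, 25 uM (its KM). NADPH-driven reaction ran 60 min at RT after 10 min compound preincubation; data scaled to 57 uM ketoconazole as 100% inhibition.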

Assay [7] has the same target. As to the kind of experiment: qHTS Assay for Activators of Cytochrome P450 3A4 (AID 885; active means well fitted curve in the direction sought with a large enough effect; an effect the other way counts as inactive or inconclusive; further: nearly all actives have a fitted effect of over 65% in size). To be noted: recombinant CYP3A4, Luciferin-PPXE luminescence, 60 min; series mostly up to 11.4 µM. In short, it runs like this: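 Activators are scored by enhanced luminescence from CYP3A4 conversion of luciferin-PPXE (25uM, equal to KM) to luciferin, after 60 min at RT with an NADPH-regenerating system.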

Assay [8] in a line: NFAT Signaling Pathway (AID 444).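 Further: carbachol stimulus at about its EC50 of 1 µM final; on the % scale 0 is the no-effect control and ±100 the full control effect.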 To be noted: Jurkat NFAT-bla M1, carbachol, beta-lactamase ratio, 5 h. In short, it runs like this: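 Jurkat cells carrying an NFAT-driven β-lactamase reporter and co-transfected muscarinic M1 receptor were treated with compound plus carbachol (1 uM final, an EC50 level) for 5 h at 37 °C. CCF4 loading followed for 1 h at RT; 460/530 nm ratio gave %activity.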

Assay [9] in a line: Stat Signaling Pathway (AID 446).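 Further: ME-180 cervical cancer cells given 40 pM IL-6 alongside compound; SIE-controlled beta-lactamase reporter measured as 460/530 nm FRET emission ratio; on the % scale 0 is the no-effect control and ±100 the full control effect.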 Conditions: ME-180 SIE beta-lactamase reporter, IL-6 stimulated, 5 h. In short, it runs like this: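 Emission at 460 and 530 nm (excitation 405 nm) reports SIE-controlled beta-lactamase in ME-180 cells. Cells received compound with 40 pM IL-6 for 5 hrs at 37 C; data scaled between 300 pM IL-6 and 125 nM JAK-inhibitor controls.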
Assay [10] has as its target Mitogen-activated protein kinase 10 (Mus musculus) (UniProt Q61831). Kind of assay: JNK3 AlphaScreen Assay (AID 530).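 Further: kinase came from lysate of stimulated human HepG2 cells; signal reports phosphorylation of biotinylated GST-cJun 1-79 at Ser73 with 10 µM ATP; on the % scale 0 is the no-effect control and ±100 the full control effect.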 Conditions: JNK3 lysate, c-Jun phosphorylation; series mostly up to 11.4 µM. In short, it runs like this:
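Biotinylated GST-cJun(1-79) served as substrate for JNK3 in HepG2 lysates stimulated with IL-1beta and TNF-alpha. ATP was 10 uM final, pH 7.6. Ser73 phosphorylation was quantified by AlphaScreen (680 nm excitation).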
(In general: Alpha assays give light when donor and acceptor beads are brought close together.)

The target of assay [11] is Cytochrome P450 2C9 (Homo sapiens) (UniProt P11712). As to the kind of experiment: qHTS Assay for Inhibitors and Substrates of Cytochrome P450 2C9 (AID 883; active means well fitted curve in the direction sought with a large enough effect; an effect the other way counts as inactive or inconclusive; further: potency means the concentration at half of the fitted maximal effect; nearly all actives have a fitted effect of over 60% in size). To be noted: recombinant CYP2C9, luciferin-H luminescence, 60 min; series mostly up to 11.4 µM. In short, it runs like this:
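CYP2C9 deoxyluciferin hydroxylation, 37C, 60 min with NADPH regeneration; 10nM enzyme, 100uM Luciferin-H (KM). Glo detection reagent stopped reaction; luminescence normalized to sulphaphenazole (57uM) full inhibition.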

The target of assay [12] is Cytochrome P450 2D6 (Homo sapiens) (UniProt P10635). As to the kind of experiment: qHTS Assay for Inhibitors and Substrates of Cytochrome P450 2D6 (AID 891; active means well fitted curve in the direction sought with a large enough effect; an effect the other way counts as inactive or inconclusive; further: potency means the concentration at half of the fitted maximal effect; nearly all actives have a fitted effect of over 60% in size). To be noted: recombinant CYP2D6, luciferin-ME EGE luminescence; series mostly up to 11.4 µM. In short, it runs like this:
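Luminescent read-out of luciferin formed by 5 nM human CYP2D6 demethylating 30 uM Luciferin-ME EGE (Km level) over 60 min at room temperature after NADPH regeneration addition. Data normalized to full inhibition by 1.43 uM quinidine.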

For assay [13], the target named is Cytochrome P450 2C19 (Homo sapiens) (UniProt P33261). Kind of assay: qHTS Assay for Inhibitors and Substrates of Cytochrome P450 2C19 (AID 899; active means well fitted curve in the direction sought with a large enough effect; an effect the other way counts as inactive or inconclusive; further: potency means the concentration at half of the fitted maximal effect; nearly all actives have a fitted effect of over 60% in size). To be noted: recombinant CYP2C19, luciferin-H EGE luminescence; series mostly up to 11.4 µM. In short, it runs like this:
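In 50mM KPO4, the reaction held 5nM enzyme and KM-level (10uM) Luciferin-H EGE; it ran 60 min at 37C after NADPH regeneration and a 10 min compound preincubation. Luminescence values were scaled to 57uM ketoconazole as complete inhibition.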

Assay [14] can be described thus: AP1 Signaling Pathway (AID 357). Further: on the % scale 0 is the no-effect control and ±100 the full control effect. Conditions: ME-180 (cervical carcinoma) AP-1-bla reporter, EGF-induced, beta-lactamase ratio, 5 h. In short, it runs like this: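 Cells are seeded overnight, exposed to compound titrations and an EC50 level of EGF for 5 hours at 37 °C, then loaded with CCF4 dye for 2.5 hours. Beta-lactamase activity under the AP-1 element is read as a blue/green ratio.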

A short description of assay [15]: qHTS profiling for inhibitors of Plasmodium falciparum proliferation (AID 504749; active means well fitted curve in the direction sought with a large enough effect; an effect the other way counts as inactive or inconclusive; further: potency means the concentration at half of the fitted maximal effect; nearly all actives have a fitted effect of over 60% in size). Conditions: P. falciparum in erythrocytes, SYBR Green DNA, 72 h. In short, it runs like this: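 Fluorescence of SYBR Green-bound parasite DNA, read at 485/535 nm, served as the growth measure. Infected erythrocytes were cultured with compound 72 h; artemisinin (0.29 uM) and DMSO wells defined the normalization range.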

Assay [16] addresses Guanine nucleotide-binding protein G(i) subunit alpha-1 (Homo sapiens) (UniProt P63096). As to the kind of experiment: qHTS Assay for Inhibitors of RGS12 GoLoco Motif Activity (Green Fluorophore) (AID 879; active means well fitted curve in the direction sought with a large enough effect; an effect the other way counts as inactive or inconclusive;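 further: 0% = labeled peptide with Gαi1 and full inhibition = labeled peptide alone without protein; negative values mean loss of peptide binding seen as reduced polarization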). Conditions: Galphai1/FITC-RGS12 GoLoco peptide, fluorescence polarization; series mostly up to 57.1 µM. In short, it runs like this:
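A drop in FITC polarization marked displacement of the FITC-tagged RGS12 GoLoco peptide (10 nM) from Gαi1 (50 nM). Compounds were incubated 10 min at room temperature in Tris pH 7.5 buffer containing 150 mM NaCl, 0.1 mM GDP and 0.05% NP40; unlabeled peptide titration served as control.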

Assay [17] concerns the target Pyruvate kinase PKM (Homo sapiens) (UniProt P14618). As to the kind of experiment: qHTS Assay for Activators of Human Muscle Pyruvate Kinase (AID 954; active means well fitted curve in the direction sought with a large enough effect, not every such curve was filed as active;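 further: 0% = uninhibited enzyme and -100% = no enzyme or full thiadiazolimine inhibition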). Conditions: purified human muscle pyruvate kinase, luciferase-coupled luminescence, 1 h; series mostly up to 57.5 µM. In short, it runs like this:
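PKM2, human, >95% pure, 0.1 nM; PEP 0.5 mM (Km), ADP 0.1 mM; 50 mM imidazole pH 7.2, 50 mM KCl, 0.01% Tween 20, 0.05% BSA; 1 h RT; luciferase luminescence readout.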

Assay [18] deals with Alpha-galactosidase A (Homo sapiens) (UniProt P06280). Kind of assay: Counterscreen for Glucocerebrosidase Inhibitors: qHTS Assay for Human alpha-Galactosidase at pH 4.5 (AID 992; active means well fitted curve in the direction sought with a large enough effect; an effect the other way counts as inactive or inconclusive; further: 0% is about no effect). To be noted: purified enzyme, fluorogenic substrate; series mostly up to 76.9 µM. In short, it runs like this: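 Fluorogenic 4-MU alpha-D-galactoside (80 uM) hydrolysis, 2 nM enzyme, pH 4.5 citrate buffer + 0.005% Tween-20; 20 min RT; NaOH/glycine pH 10 stop; Ex365/Em440. Compounds titrated 0.7 nM–77 uM; Hill-equation AC50.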
Background: The purpose of a counterscreen is to sort out artefacts and off-target activity.

For assay [19], the target named is alpha-glucosidase (Oryza sativa, rice) (UniProt Q653V4). Kind of assay: Counterscreen for Glucocerebrosidase Inhibitors: qHTS Assay for Rice alpha-Glucosidase at pH 5.0 (AID 997; active means well fitted curve in the direction sought with a large enough effect; an effect the other way counts as inactive or inconclusive;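 further: 0% = full activity with enzyme and -100% = basal without enzyme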). Conditions: rice alpha-glucosidase enzyme activity; series mostly up to 76.9 µM. In short, it runs like this: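 Endpoint fluorogenic assay at pH 5.0: compounds (0.7 nM to 77 uM) titrated against 4 nM rice enzyme and 400 uM 4-MU-alpha-glucoside for 20 min at room temperature; NaOH/glycine stop, read ex 365/em 440 nm, Hill-fitted AC50.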

[20] abbreviates: at 7.69 µM (top of the series) unless noted.

Structures are written as SMILES. A number with no mark means an inactive call. Results filed as inconclusive are left out. The source made the active and inactive calls. Unless noted, the call rests on the fitted dose curve; in most records, active means well fitted curve in either direction with a large enough effect (not every such curve was filed as active); inconclusive means small, poorly fitted or top-dose-only effect, or another doubt; inactive means flat fitted curve, though single readings scatter.

Sequence of Cytochrome P450 3A4 (Homo sapiens) (P08684 whole entry, looked up): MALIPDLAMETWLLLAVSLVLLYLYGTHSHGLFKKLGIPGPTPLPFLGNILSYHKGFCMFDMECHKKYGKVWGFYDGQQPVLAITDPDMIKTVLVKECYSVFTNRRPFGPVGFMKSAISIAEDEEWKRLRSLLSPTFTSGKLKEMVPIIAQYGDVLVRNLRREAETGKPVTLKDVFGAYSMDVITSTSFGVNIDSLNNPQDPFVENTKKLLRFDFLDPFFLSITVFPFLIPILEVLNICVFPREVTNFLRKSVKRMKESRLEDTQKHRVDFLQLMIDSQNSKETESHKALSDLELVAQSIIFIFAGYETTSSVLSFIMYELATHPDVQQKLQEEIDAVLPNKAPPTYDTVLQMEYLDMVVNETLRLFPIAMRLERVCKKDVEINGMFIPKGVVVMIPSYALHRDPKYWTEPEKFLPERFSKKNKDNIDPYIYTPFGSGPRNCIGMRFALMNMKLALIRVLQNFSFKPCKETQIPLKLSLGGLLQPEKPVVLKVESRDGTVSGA
Sequence of Cytochrome P450 1A2 (Homo sapiens) (P05177 whole entry, looked up): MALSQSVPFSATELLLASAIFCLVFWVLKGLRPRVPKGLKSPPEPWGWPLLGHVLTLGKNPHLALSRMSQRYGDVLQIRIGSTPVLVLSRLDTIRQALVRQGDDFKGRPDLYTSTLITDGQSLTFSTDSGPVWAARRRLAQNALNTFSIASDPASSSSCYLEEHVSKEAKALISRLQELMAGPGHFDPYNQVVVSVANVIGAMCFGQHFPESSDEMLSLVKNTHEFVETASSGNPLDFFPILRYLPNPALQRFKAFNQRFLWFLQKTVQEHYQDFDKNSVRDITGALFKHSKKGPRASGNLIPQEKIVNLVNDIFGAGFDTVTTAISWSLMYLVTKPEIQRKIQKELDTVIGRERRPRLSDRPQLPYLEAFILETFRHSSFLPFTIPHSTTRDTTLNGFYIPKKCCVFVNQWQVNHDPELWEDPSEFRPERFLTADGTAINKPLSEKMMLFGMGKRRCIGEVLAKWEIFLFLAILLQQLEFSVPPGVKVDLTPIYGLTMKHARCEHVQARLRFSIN
Sequence of 3',5'-cyclic-AMP phosphodiesterase 4B (Homo sapiens) (Q07343 whole entry, looked up): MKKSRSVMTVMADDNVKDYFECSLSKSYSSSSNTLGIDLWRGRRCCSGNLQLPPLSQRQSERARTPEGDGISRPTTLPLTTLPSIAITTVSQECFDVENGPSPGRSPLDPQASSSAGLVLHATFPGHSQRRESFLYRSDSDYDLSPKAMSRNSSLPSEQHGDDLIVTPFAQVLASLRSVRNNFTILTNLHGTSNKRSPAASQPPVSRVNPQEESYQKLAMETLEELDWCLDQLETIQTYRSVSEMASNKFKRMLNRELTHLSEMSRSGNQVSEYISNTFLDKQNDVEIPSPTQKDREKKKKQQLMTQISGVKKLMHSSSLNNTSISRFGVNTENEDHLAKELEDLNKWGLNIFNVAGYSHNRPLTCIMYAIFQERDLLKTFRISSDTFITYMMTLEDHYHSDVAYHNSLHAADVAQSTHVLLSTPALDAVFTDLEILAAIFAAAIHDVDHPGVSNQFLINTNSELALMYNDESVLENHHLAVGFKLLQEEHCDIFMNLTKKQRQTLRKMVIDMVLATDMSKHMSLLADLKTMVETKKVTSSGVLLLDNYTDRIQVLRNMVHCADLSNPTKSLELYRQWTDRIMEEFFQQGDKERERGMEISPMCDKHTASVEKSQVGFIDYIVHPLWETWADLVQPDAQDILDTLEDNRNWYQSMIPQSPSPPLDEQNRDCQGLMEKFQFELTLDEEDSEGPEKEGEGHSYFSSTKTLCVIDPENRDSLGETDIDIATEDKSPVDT
Sequence of Glucocorticoid receptor (Homo sapiens) (P04150 whole entry, looked up, the tested form may be a part): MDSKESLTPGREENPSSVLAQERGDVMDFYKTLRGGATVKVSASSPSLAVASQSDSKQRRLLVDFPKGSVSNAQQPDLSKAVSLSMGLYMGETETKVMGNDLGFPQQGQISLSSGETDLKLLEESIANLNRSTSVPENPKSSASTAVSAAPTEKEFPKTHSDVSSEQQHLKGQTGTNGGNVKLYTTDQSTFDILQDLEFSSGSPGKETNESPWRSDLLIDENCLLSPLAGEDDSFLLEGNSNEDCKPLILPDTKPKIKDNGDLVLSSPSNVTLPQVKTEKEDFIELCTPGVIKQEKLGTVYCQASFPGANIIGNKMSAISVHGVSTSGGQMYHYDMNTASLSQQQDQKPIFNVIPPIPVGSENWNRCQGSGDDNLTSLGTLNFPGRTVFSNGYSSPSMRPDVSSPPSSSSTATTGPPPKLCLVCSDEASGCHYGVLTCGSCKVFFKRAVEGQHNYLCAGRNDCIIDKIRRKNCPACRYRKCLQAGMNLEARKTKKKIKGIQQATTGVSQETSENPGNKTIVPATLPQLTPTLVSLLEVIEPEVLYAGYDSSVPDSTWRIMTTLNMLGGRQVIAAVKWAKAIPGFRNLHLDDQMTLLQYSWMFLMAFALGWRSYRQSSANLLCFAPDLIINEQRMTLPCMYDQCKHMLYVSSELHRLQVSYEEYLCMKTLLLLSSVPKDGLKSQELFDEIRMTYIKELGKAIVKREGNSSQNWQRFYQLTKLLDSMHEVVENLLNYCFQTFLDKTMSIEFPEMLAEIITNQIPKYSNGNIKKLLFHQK
Sequence of Lysosomal acid glucosylceramidase (Homo sapiens) (P04062 whole entry, looked up): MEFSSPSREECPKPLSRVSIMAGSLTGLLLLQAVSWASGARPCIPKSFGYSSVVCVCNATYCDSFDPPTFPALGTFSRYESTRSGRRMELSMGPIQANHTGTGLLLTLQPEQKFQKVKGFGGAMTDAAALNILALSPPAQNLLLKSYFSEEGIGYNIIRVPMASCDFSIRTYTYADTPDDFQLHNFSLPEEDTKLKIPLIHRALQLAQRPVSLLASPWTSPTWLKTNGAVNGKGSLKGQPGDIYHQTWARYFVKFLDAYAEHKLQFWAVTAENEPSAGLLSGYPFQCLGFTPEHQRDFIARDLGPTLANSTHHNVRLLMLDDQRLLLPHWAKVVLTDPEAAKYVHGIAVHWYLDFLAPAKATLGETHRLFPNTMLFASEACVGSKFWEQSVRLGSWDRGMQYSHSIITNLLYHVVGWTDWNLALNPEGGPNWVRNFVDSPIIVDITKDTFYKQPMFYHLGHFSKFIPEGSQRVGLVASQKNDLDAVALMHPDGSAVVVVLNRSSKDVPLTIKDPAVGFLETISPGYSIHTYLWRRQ
Sequence of Pyruvate kinase PKM (Homo sapiens) (P14618 whole entry, looked up): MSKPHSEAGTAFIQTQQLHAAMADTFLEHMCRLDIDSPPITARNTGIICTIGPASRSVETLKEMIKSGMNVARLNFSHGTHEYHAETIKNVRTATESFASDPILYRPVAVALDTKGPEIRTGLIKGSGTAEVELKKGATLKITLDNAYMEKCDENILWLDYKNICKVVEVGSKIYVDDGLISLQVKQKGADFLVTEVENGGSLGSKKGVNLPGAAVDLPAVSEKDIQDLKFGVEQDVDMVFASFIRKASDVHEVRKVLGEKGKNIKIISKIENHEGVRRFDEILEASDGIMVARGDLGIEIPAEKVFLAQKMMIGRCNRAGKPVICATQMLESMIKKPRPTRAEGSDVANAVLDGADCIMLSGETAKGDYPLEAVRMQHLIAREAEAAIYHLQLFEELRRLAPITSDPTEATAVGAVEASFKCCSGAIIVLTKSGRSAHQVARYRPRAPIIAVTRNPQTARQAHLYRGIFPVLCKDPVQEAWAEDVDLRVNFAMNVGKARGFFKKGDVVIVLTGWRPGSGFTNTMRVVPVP
Sequence of Guanine nucleotide-binding protein G(i) subunit alpha-1 (Homo sapiens) (P63096 whole entry, looked up): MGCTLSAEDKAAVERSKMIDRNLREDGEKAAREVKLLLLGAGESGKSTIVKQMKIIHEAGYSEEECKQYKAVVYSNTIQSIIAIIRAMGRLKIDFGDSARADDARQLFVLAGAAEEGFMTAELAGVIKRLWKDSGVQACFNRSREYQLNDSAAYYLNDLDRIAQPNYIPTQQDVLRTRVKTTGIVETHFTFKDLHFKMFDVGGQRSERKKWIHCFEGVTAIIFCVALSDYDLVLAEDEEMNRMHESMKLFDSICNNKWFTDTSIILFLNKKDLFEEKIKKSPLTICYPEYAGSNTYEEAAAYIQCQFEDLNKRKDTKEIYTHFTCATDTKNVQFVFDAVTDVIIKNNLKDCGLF
Sequence of Alpha-galactosidase A (Homo sapiens) (P06280 whole entry, looked up): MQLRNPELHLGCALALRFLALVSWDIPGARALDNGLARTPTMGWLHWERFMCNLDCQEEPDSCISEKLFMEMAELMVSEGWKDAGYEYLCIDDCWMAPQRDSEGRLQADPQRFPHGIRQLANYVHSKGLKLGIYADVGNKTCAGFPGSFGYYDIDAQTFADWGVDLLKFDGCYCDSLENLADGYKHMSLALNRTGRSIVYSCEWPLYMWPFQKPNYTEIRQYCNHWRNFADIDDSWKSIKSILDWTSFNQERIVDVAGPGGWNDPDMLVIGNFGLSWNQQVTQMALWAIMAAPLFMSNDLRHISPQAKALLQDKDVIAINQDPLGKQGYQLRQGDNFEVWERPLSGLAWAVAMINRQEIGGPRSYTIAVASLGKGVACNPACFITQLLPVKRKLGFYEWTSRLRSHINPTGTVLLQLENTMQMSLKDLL
Sequence of Cytochrome P450 2C19 (Homo sapiens) (P33261 whole entry, looked up): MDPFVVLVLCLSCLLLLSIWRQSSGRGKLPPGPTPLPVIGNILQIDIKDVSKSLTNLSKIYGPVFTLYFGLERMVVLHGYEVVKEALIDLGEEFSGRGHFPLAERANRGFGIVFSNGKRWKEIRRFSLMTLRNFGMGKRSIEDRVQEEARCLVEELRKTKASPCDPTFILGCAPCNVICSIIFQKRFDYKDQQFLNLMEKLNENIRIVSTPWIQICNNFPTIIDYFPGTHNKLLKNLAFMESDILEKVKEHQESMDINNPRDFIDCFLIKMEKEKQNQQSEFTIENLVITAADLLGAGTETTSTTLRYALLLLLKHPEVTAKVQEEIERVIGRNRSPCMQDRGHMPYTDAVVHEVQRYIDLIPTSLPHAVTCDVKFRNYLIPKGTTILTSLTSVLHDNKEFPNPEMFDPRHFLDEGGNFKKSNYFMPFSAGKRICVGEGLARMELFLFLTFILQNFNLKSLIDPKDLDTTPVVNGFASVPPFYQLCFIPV

Regarding `O=c1c(-c2ccccc2)nc2cnc(N3CCNCC3)nc2n1Cc1ccc(F)cc1`, the Potency in assay [1] is more than 11.4 µM; in [2], 20 µM (active); in [3], more than 9.22 µM; in [4], more than 46 µM; in assay [6] it was 3.16 µM (active). Moreover, the Potency result in assay [5] and in [7] was “inactive” each time.

Consider `NS(=O)(=O)c1ccc(N=Nc2cc3ccccc3c(C(=O)O)c2O)cc1`, for which the Potency in [1] was more than 11.4 µM; in assay [2], 1 µM (active); in [3] it was more than 46 µM; in assay [4], more than 9.22 µM. Besides, the Potency result in assay [5] and in [7] was “inactive” each time.

As to `CN(Cc1ccccc1)Cn1ccnc1`, the Potency is more than 11.4 µM in assay [1]; more than 46 µM in assay [3]; more than 9.22 µM in assay [4]; 2.51 µM (active) in assay [11]; 0.794 µM (active) in assay [12]; 2 µM (active) in assay [13]. The activity change, negative = inhibition in assay [8] (setting [20]) was -1.18%. Also, in assay [9] (setting [20]), the activity, negative = inhibition was 10.2%. Besides, the Potency result in assay [10], in assay [5] and in assay [7] was “inactive” in each case.

On to `Cc1cccc(CNc2nc(-c3cccnc3)nc3ccccc23)c1`, for which the Potency was more than 11.4 µM in assay [1], 0.631 µM (active) in assay [2], more than 46 µM in [3] and more than 46 µM in assay [4]. Further, the Potency result in assay [10] and in assay [7] was “inactive” each time.

On to `O=C(O)[C@@H](S)[C@H](S)C(=O)O`, for which the activity change, negative = inhibition in assay [14] (setting [20]) was 8.2%; in [8] (setting [20]), -7.29%. The Potency result in assay [2], in [10] and in assay [5] was “inactive” each time. Moreover, the activity, negative = inhibition in [9] (setting [20]) is 1.47%. In addition, the Potency is more than 46 µM in assay [3], more than 9.22 µM in assay [4], 10 µM (active) in assay [15] (parasite line A) and 7.08 µM (active) in [15] (parasite line B).

For `Cc1nnc(SCC2=C(C(=O)O)N3C(=O)[C@@H](NC(=O)Cn4cnnn4)[C@@H]3SC2)s1`, the activity change, negative = inhibition in assay [14] (at 17.2 µM (top of the series)) was 3.67%; in assay [14] (at 38 µM (top of the series)) it was 2.44%; in assay [8] (at 17.2 µM (top of the series)), 2.74%; in assay [8] (at 38 µM (top of the series)), -2.96%. In addition, the Potency entry in assay [2], in [10], in assay [5], in assay [7] and in [19] was “inactive” each time. The activity, negative = inhibition in [9] (at 17.2 µM (top of the series)) is 8.89%; in [9] (at 38 µM (top of the series)), -5.18%. Moreover, the result in [16], in [17] and in assay [18] was inactive.

On to `C[N+]1(NCC[N@@+]2(C)CCc3ccccc3C2)CCCCC1`, for which the activity change, negative = inhibition in [14] (setting [20]) is -4.59%; in [8] (setting [20]), -23.2%. Further, the Potency result in [2], in assay [10] and in assay [5] was “inactive” each time. Also, in assay [9] (setting [20]), the activity, negative = inhibition was 7.24%. Moreover, the values for the Potency in [3] and in assay [4] were more than 46 µM and more than 9.22 µM, respectively.
